PMC3218832

Tests used:
Test in all cases: protein binding microarray; high values mean tight binding
Settings in all cases: dsDNA, one strand shown
[1] = molecular target: RELARELA (p65 homodimer) (Homo sapiens, UniProt Q04206 1-307)
[2] = molecular target: p50p50 homodimer (Homo sapiens, UniProt P19838 7-356)
[3] = molecular target: T1, p52p52 homodimer (Homo sapiens, UniProt Q00653 4-332)
T1 sequence: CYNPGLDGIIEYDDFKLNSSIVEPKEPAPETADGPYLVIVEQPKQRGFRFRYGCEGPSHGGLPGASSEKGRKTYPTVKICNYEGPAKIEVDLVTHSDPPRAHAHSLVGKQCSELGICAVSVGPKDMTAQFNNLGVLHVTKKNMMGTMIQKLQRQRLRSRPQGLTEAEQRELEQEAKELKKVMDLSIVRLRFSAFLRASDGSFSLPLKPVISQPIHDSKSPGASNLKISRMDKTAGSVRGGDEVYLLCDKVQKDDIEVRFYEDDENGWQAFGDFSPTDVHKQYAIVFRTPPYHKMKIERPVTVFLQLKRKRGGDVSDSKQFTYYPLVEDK

[4] = molecular target: RELA (p65) subunit of heterodimer;p50 subunit (Homo sapiens;Homo sapiens, UniProt Q04206;P19838 1-307;7-356)
[5] = molecular target: RELA (p65) subunit of heterodimer;p52 subunit (Homo sapiens;Homo sapiens, UniProt Q04206;Q00653 1-307;4-332)
[6] = molecular target: RELB subunit;p50 subunit (Homo sapiens;Homo sapiens, UniProt Q01201;P19838 120-401;7-356)
[7] = molecular target: T2, RELB subunit;p52 subunit (Homo sapiens;Homo sapiens, UniProt Q01201;Q00653 120-401;4-332)
T2 sequence 1: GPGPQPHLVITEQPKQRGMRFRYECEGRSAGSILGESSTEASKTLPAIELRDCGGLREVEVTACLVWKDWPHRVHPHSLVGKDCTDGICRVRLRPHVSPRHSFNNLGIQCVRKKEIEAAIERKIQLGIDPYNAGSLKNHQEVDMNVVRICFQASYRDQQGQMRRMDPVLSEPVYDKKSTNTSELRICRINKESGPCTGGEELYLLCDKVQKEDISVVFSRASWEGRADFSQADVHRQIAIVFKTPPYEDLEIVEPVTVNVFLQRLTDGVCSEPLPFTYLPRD
T2 sequence 2: T1 sequence

[8] = molecular target: C-Rel subunit;p50 subunit (Homo sapiens;Homo sapiens, UniProt Q04864;P19838 1-285;7-356)
[9] = molecular target: T3, C-Rel subunit;p52 subunit (Homo sapiens;Homo sapiens, UniProt Q04864;Q00653 1-285;4-332)
T3 sequence 1: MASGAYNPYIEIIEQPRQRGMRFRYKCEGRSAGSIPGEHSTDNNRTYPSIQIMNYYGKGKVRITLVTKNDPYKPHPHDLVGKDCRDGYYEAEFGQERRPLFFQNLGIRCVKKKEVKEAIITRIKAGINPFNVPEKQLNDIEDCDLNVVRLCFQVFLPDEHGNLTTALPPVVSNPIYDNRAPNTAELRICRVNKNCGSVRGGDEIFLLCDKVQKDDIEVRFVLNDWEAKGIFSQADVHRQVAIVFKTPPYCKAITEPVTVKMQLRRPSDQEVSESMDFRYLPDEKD
T3 sequence 2: T1 sequence

p50p50 homodimer, sequence (P19838 7-356): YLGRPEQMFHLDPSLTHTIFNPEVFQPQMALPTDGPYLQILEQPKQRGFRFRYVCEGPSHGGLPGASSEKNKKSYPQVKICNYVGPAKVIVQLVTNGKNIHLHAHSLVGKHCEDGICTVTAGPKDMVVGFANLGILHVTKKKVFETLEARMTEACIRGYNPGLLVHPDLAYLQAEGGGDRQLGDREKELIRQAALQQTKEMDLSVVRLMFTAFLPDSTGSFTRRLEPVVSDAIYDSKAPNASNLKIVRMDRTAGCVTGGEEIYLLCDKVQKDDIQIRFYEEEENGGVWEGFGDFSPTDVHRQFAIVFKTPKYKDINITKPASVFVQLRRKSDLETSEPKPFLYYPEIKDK
RELARELA (p65 homodimer), sequence (Q04206 1-307): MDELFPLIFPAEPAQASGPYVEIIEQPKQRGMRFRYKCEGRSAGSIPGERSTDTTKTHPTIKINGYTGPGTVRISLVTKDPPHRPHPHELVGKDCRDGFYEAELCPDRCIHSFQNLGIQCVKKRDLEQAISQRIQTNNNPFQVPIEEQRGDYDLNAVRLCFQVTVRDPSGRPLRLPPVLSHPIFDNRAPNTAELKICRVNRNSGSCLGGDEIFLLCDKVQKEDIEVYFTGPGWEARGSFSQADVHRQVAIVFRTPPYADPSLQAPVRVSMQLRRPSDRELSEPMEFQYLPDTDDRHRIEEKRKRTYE
RELA (p65) subunit of heterodimer;p50 subunit, sequence (Q04206 1-307, chain 1 of 2): as the sequence (Q04206 1-307) above
RELA (p65) subunit of heterodimer;p50 subunit, sequence (P19838 7-356, chain 2 of 2): as the sequence (P19838 7-356) above

| Sequence | binding signal [1] [z-score] | binding signal [2] [z-score] | binding signal [3] [z-score] | binding signal [4] [z-score] | binding signal [5] [z-score] | binding signal [6] [z-score] | binding signal [7] [z-score] | binding signal [8] [z-score] | binding signal [9] [z-score] |
| --- | --- | --- | --- | --- | --- | --- | --- | --- | --- |
| CGAGATTTCCC | 1.93 | 0.975 | 0.882 | 1.43 | 1.06 | 0.804 | 0.926 | 1.31 | 0.887 |
| CAAGAAACCCT | -0.512 | -0.321 | -0.245 | -0.525 | -0.264 | -0.492 | -0.353 | -0.467 | -0.305 |
| AGAAGGGTCCC | -0.591 | -0.215 | 0.0384 | -0.173 | -0.123 | -0.00663 | -0.0866 | -0.405 | -0.315 |
| CAGTTTGCCCC | 1.6 | 0.492 | 0.189 | 1.17 | 0.571 | 0.532 | 0.563 | 1.5 | 0.899 |
| GAGGAGGCCCT | -1.17 | -1.07 | -0.602 | -1.02 | -0.973 | -0.68 | -0.644 | -1.36 | -0.766 |
| CAAATTACCCT | 0.402 | 1.05 | 0.802 | 0.662 | 0.929 | 0.64 | 0.781 | 0.509 | 0.784 |
| CAGTTTATCCC | 0.419 | -0.117 | 0.0692 | -0.133 | -0.195 | -0.213 | -0.287 | 0.0891 | -0.0511 |
| GGATGGCTCCT | -0.414 | -1.51 | -0.721 | -1.07 | -1.08 | -1.19 | -1.05 | -1.64 | -0.938 |
| CGATGTACCCC | 0.132 | 0 | -0.0732 | -0.125 | 0.16 | 0.299 | 0.491 | 0.113 | 0.101 |
| AAAAGCCTCCT | -1.11 | -1.28 | -0.721 | -0.959 | -1.07 | -1.23 | -0.999 | -1.5 | -1.03 |
| CGATTAGTCCT | -0.163 | -1.16 | -0.532 | -0.961 | -0.861 | -1.12 | -0.766 | -1.1 | -0.684 |
| GAGAATACCCC | 0.964 | 1.14 | 0.914 | 1.24 | 1.18 | 1.05 | 1.31 | 1.03 | 0.996 |
| CAGGGGTTCCT | -0.143 | 0.529 | 0.77 | -0.0941 | 0.55 | -0.0145 | 0.388 | -0.324 | 0.485 |
| GGAGGATCCCC | 0.374 | 1.03 | 1.19 | 1.54 | 1.22 | 1.27 | 0.916 | 1.15 | 0.899 |
| AAAGTCGTCCT | -0.192 | -1.25 | -0.599 | -1.25 | -0.839 | -0.89 | -0.666 | -1.18 | -0.704 |
